# Measured values: the supplement of paper PMC10127200
# Structures can show the parent of a compound that is named as a salt.
# Experiments:
# Assay in all cases: Euclidean distance of Cell Painting phenotypic profile (signed KS, 77 features) to DMSO centroid (dimensionless distance); 5 or 10 uM (library dependent); higher = stronger phenotypic change vs DMSO (phenoactivity)
# Settings in all cases: 48 h
# 786-O = system: 786-O
# How it was run: (§1)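 Phenoactivity is computed as Euclidean distance to the median vehicle profile. The profiles, drawn from 77 Harmony features scored as signed Kolmogorov-Smirnov statistics versus same-plate vehicle wells, were corrected for plate position, correlation-weighted and replicate-averaged at the top dose. Stained cells were imaged confocally at 20X (9 fields/well) after 48 h with library compounds at 10 or 5 uM, 0.1% DMSO final, in five cancer lines and a healthy fibroblast line.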
# A549 = system: A549
# How it was run: as §1
# DU145 = system: DU145
# How it was run: as §1
# FB = system: FB
# How it was run: as §1
# HEPG2 = system: HEPG2
# How it was run: as §1
# OVCAR4 = system: OVCAR4
# How it was run: as §1
SMILES,Euclidean distance (786-O),Euclidean distance (A549),Euclidean distance (DU145),Euclidean distance (FB),Euclidean distance (HEPG2),Euclidean distance (OVCAR4)
COc1cc2c(N3CCN(C(=O)Nc4ccc(OC(C)C)cc4)CC3)ncnc2cc1OCCCN1CCCCC1 [Tandutinib (MLN518)],0.691,1.73,1.35,2.68,1.52,1.12
Oc1cc(O)c(Cl)cn1 [Gimeracil],0.868,1.07,1.6,1.25,2.06,1.53
N#CSc1cc(SC#N)c(N)nc1N,0.526,2.18,0.906,1.25,1.27,1.14
O=C(O[C@@H]1C[C@@H]2C[C@H]3C[C@H](C1)N2CC3=O)c1c[nH]c2ccccc12 [Dolasetron],1.37,2.35,2.37,1.37,0.624,2.04
COc1nc(N)nc2c1ncn2[C@@H]1O[C@H](CO)[C@@H](O)[C@@H]1O [Nelarabine],1.28,1.4,0.995,2.02,0.531,1.1
Cc1cc(=O)oc2cc(O)ccc12 [4-Methylumbelliferone (4-MU)],0.739,0.856,0.979,0.746,0.603,0.95
c1cn2cc(-c3ccc4cn[nH]c4c3)nc(Nc3ccc(N4CCOCC4)cc3)c2n1 [Entospletinib (GS-9973)],2.51,2.15,2.1,0.923,0.994,1.42
Nc1ccc(S(=O)(=O)Nc2ccnn2-c2ccccc2)cc1 [Sulfaphenazole],0.816,0.571,1.03,0.58,0.469,1.26
C[C@@H](NC(=O)c1ncnc(N)c1Cl)c1ncc(C(=O)Nc2cc(C(F)(F)F)c(Cl)cn2)s1,1.57,2.12,1.59,1.41,0.931,1.52
COc1ccc(C[C@H](N)C(=O)N[C@H]2[C@@H](O)[C@H](n3cnc4c(N(C)C)ncnc43)O[C@@H]2CO)cc1 [Puromycin 2HCl],6.42,3.8,4.87,6.23,4.76,6
CN1CCN(CCCN2c3ccccc3Sc3ccc(Cl)cc32)CC1 [Prochlorperazine dimaleate salt],1.84,2.24,1.63,2.19,2.85,1.67
CN(C)C1CCN(C(=O)c2ccc(NC(=O)Nc3ccc(-c4nc(N5CCOCC5)nc(N5CCOCC5)n4)cc3)cc2)CC1,3.29,3.49,1.98,4.95,2.04,3.62
O=C(O)CSc1nnc(Br)n1-c1ccc(C2CC2)c2ccccc12 [Lesinurad],0.529,0.673,0.762,0.983,1.61,0.826
Clc1ccccc1CN1CCc2sccc2C1 [Ticlopidine HCl],1.29,1.12,1.3,1.59,0.746,1.56
COc1ccc(CN2CCN(C(c3ccc(F)cc3)c3ccc(F)cc3)CC2)c(OC)c1OC [Lomerizine HCl],0.896,1.09,0.808,1.17,1.31,0.83
CCCC(=O)O[C@]1(C(=O)CCl)[C@H](C)C[C@@H]2[C@@H]3CCC4=CC(=O)C=C[C@]4(C)[C@]3(F)C(=O)C[C@@]21C [clobetasone butyrate],1.53,2.42,3.28,1.92,1.73,2.23
CO[C@H]1C[C@@H]2CC[C@@H](C)[C@@](O)(O2)C(=O)C(=O)N2CCCC[C@H]2C(=O)O[C@H]([C@H](C)C[C@@H]2CC[C@@H](OP(C)(C)=O)[C@H](OC)C2)CC(=O)[C@H](C)/C=C(\C)[C@@H](O)[C@@H](OC)C(=O)[C@H](C)C[C@H](C)/C=C/C=C/C=C/1C [Deforolimus],2.73,2.02,1.35,3.08,1.23,2.14
CCCCC[C@H](O)/C=C/[C@H]1[C@H](O)CC(=O)[C@@H]1CCCCCCC(=O)O [Alprostadil],1.36,0.929,0.936,1.16,0.927,1.2
CC(=O)O[C@H]1C[C@@]2(C)[C@@H](C[C@@H](O)[C@H]3[C@@]4(C)CC[C@@H](O)[C@@H](C)[C@@H]4CC[C@@]32C)/C1=C(\CCC=C(C)C)C(=O)O [Fusidine],0.63,0.807,0.822,0.84,0.634,1.3
CC(C)(C)c1cnc(CSc2cnc(NC(=O)C3CCNCC3)s2)o1,2.67,3.69,2.93,3.38,2.81,3.27
CCOc1ccc2c(-c3cccc(F)c3)nn(CC(=O)N(C)c3ccc4nc(C)oc4c3)c(=O)c2c1,1.05,0.995,1.36,0.808,0.431,0.932
COc1cc2nccc(Oc3ccc(NC(=O)Nc4cc(C)on4)c(Cl)c3)c2cc1OC [Tivozanib (AV-951)],2.03,2.81,1.83,2.67,2.21,2.39
